Where “and” joins values, the source holds several entries; their conditions need not be identical. Equal entries are not always repeated. More than one record can exist for a structure, and the calls need not agree. Calls of active or inactive are those of the source. Rule for the calls: active = hit-call score of the fitted dose curve at least 0.9, where 1 is the maximum; inactive = score below 0.9.

The nature of assay [1]: ATG_GLI_CIS: Attagene CIS-FACTORIAL HepG2 Assay for human Zinc Finger Protein GLI1 (AID 2282945). As to conditions: HepG2, Attagene cis-factorial reporter mRNA, GLI element; actives raise or lower the signal. The gist of the method: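 HepG2 cells transiently transfected with cis-promoter multiplexed reporter units report endogenous transcription factor activity. After 24 h chemical exposure, reporter mRNA was quantified by RT-PCR, 6-FAM labelling, HpaI digestion and capillary electrophoresis, with bidirectional fitting against DMSO.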

Assay [2] is described as follows: ATG_GRE_CIS: Attagene CIS-FACTORIAL HepG2 Assay for human Glucocorticoid Response Elements (GRE) (AID 2282947). To be noted: HepG2 GRE cis-reporter, Attagene multiplex mRNA; actives raise or lower the signal. The essentials: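 HepG2 cells transiently transfected with multiple cis-promoter reporter units measure endogenous TF activity; 24 h compound exposure. Reporter mRNA quantified by RT-PCR, FAM labelling, HpaI digestion and capillary electrophoresis; bidirectional fit vs DMSO baseline.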

The nature of assay [3]: ATG_ISRE_CIS: Attagene CIS-FACTORIAL HepG2 Assay for human Interferon Regulatory Factor 1 (IRF1) binding to an Interferon-Stimulated Response Element (ISRE) (AID 2282948). As to conditions: HepG2 ISRE cis-reporter (Attagene), mRNA transcription readout; actives raise or lower the signal. The essentials: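 Transfected HepG2 (multiple reporter transcription units, cis elements) dosed 24 h. RNA → oligo(dT) RT → PCR → 6-FAM primer extension → HpaI → CE. DMSO = negative control/baseline.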

Assay [4] can be described thus: ATG_M_32_CIS: Attagene CIS-FACTORIAL HepG2 Assay for M32 Transcription Factor (Internal Marker) (AID 2282949).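 Note: background control marker of the multiplexed CIS panel rather than a real target.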 To be noted: HepG2 Attagene cis-factorial M32 reporter, mRNA; actives raise or lower the signal. The gist of the method: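 Internal background marker read-out: RT-PCR/capillary electrophoresis fluorescence of reporter transcripts from transiently transfected HepG2 cells after 24 h chemical exposure. Activity fitted bidirectionally relative to DMSO negative control.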

Assay [5] can be described thus: ATG_M_06_CIS: Attagene CIS-FACTORIAL HepG2 Assay for M06 Transcription Factor (Internal Marker) (AID 2282950). As to conditions: HepG2 Attagene CIS-FACTORIAL M06 internal marker reporter; actives raise or lower the signal. The essentials: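 Terse: HepG2, transient MRTU transfection (FuGene 6), 24 h dosing; total RNA, oligo(dT) RT, PCR, FAM label, HpaI cut, capillary electrophoresis; bidirectional fit vs DMSO baseline; background-control endpoint.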

Assay [6] has as its target Hypoxia-inducible factor 1-alpha (Homo sapiens) (UniProt Q16665). Nature of the assay: ATG_HIF1a_CIS: Attagene CIS-FACTORIAL HepG2 Assay for human Hypoxia Inducible Factor 1 (HIF1A) (AID 2282951). As to conditions: HepG2 Attagene cis-factorial HIF1a reporter transcription; actives raise or lower the signal. The gist of the method:
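Endogenous-TF cis reporter readout, human HepG2 cells, 24 h incubation; mRNA detected via RT-PCR and capillary electrophoresis fluorescence; DMSO-normalised bidirectional fitting.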

For assay [7], the target named is Hepatocyte nuclear factor 6 (Homo sapiens) (UniProt Q9UBC0). The experiment in a line: ATG_HNF6_CIS: Attagene CIS-FACTORIAL HepG2 Assay for human Hepatocyte Nuclear Factor 6 (HNF6) (AID 2282952). To be noted: HepG2 Attagene cis-factorial HNF6 reporter transcription; actives raise or lower the signal. The gist of the method:
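HepG2 cells transiently transfected with cis-element-driven multiplexed reporter units measuring endogenous transcription factor activity. After 24 h exposure, reporter mRNA quantified by RT-PCR, FAM-labelled fragments and capillary electrophoresis; bidirectional fitting versus DMSO.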

In assay [8] the target is Heat shock factor protein 1 (Homo sapiens) (UniProt Q00613). The experiment in a line: ATG_HSE_CIS: Attagene CIS-FACTORIAL HepG2 Assay for human Heat Shock Transcription Factor 1 (HSE) (AID 2282953). As to conditions: HepG2 HSE cis-reporter, Attagene RNA transcription; actives raise or lower the signal. The gist of the method:
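Read-out: fluorescence of reporter-specific RT-PCR fragments separated by capillary electrophoresis. HepG2 carrying transfected cis-element reporter units; 24 h dosing; activity fitted in both directions relative to DMSO baseline.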

A short description of assay [9]: ATG_MRE_CIS: Attagene CIS-FACTORIAL HepG2 Assay for human Metal Responsive Element (MRE) (AID 2282954). As to conditions: HepG2 MRE cis-reporter transcription, Attagene multiplex; actives raise or lower the signal. The gist of the method: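 HepG2 cells transiently transfected with multiple cis-element reporter units measure endogenous MTF1-driven transcription. After 24 h compound exposure, reporter mRNA is quantified by RT-PCR with 6-FAM labelling, HpaI digestion and capillary electrophoresis; bidirectional fits versus DMSO.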

Assay [10] can be described thus: ATG_PBREM_CIS: Attagene CIS-FACTORIAL HepG2 Assay for human Phenobarbital-responsive Enhancer Module (PBREM) (AID 2282955). As to conditions: HepG2 PBREM cis-reporter, Attagene multiplexed transcription; actives raise or lower the signal. The essentials:
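Readout: reporter mRNA, fluorescent RT-PCR fragments separated by capillary electrophoresis. System: HepG2 transiently transfected with cis-regulated reporter units. Exposure: 24 h. Analysis: bidirectional, DMSO baseline.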

Assay [11] deals with Paired box protein Pax-6 (Homo sapiens) (UniProt P26367). Nature of the assay: ATG_Pax6_CIS: Attagene CIS-FACTORIAL HepG2 Assay for human Paired Box 6 (PAX6) (AID 2282956). To be noted: HepG2 CIS-FACTORIAL PAX6 reporter transcription, RNA readout; actives raise or lower the signal. The essentials: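 Transient MRTU transfection of HepG2 → compound exposure 24 h → TriZol RNA, oligo(dT) RT → PCR, 6-FAM primer extension, HpaI cut → capillary electrophoresis; activity fitted both directions against DMSO.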
Chain of Paired box protein Pax-6 (Homo sapiens) (P26367 whole entry, looked up): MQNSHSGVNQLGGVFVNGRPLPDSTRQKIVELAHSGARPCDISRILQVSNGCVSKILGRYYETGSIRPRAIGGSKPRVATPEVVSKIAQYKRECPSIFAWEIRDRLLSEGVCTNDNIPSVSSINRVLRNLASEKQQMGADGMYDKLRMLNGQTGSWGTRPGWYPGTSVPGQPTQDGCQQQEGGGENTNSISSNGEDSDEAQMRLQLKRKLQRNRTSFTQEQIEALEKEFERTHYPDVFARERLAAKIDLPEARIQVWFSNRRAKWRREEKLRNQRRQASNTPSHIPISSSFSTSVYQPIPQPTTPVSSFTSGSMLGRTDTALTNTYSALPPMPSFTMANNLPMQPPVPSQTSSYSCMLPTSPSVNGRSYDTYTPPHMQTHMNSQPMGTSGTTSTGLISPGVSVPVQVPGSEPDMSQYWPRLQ

The nature of assay [12]: ATG_PXRE_CIS: Attagene CIS-FACTORIAL HepG2 Assay for human Pregnane X Receptor Element (PXRE) (AID 2282957). As to conditions: HepG2 Attagene CIS-FACTORIAL PXRE reporter, mRNA; actives raise or lower the signal. The gist of the method: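 HepG2 cells transiently transfected with cis-element-driven multiplexed reporter units; after 24 h chemical exposure, reporter mRNA measured by RT-PCR, 6-FAM labelling, HpaI digestion and capillary electrophoresis. Bidirectional fitting relative to DMSO.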

The nature of assay [13]: ATG_RORE_CIS: Attagene CIS-FACTORIAL HepG2 Assay for human RAR-related Orphan Receptor Element (RORE) (AID 2282959). As to conditions: HepG2 Attagene cis-factorial RORE reporter, mRNA; actives raise or lower the signal. The essentials: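 Measured here: transcript induction of a cis-regulated reporter in HepG2 cells transiently transfected via FuGene 6. After 24 h, RNA was processed by RT-PCR and fluorescent capillary electrophoresis; DMSO defined baseline activity.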

A short description of assay [14]: ATG_Sox_CIS: Attagene CIS-FACTORIAL HepG2 Assay for human SRY-box transcription factor (SOX) (AID 2282960). To be noted: HepG2 Attagene cis-factorial SOX reporter, mRNA; actives raise or lower the signal. The essentials: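 Using transiently transfected HepG2 cells, reporter transcription driven by cis elements was assessed 24 h after dosing. Signal was fluorescence of capillary-separated RT-PCR products, with DMSO defining baseline activity.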

For assay [15], the target named is Transcription factor Sp1 (Homo sapiens) (UniProt P08047). Nature of the assay: ATG_Sp1_CIS: Attagene CIS-FACTORIAL HepG2 Assay for human Specificity Protein 1 (Sp1) (AID 2282961). As to conditions: HepG2 Sp1 cis-reporter transcription, actives raise or lower the signal. The essentials:
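After transient transfection of HepG2 cells with cis-promoter reporter units and 24 h chemical treatment, reporter transcripts were quantified by RT-PCR and capillary electrophoresis fluorescence. Gain- and loss-of-signal fitted against DMSO.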

Assay [16] in a line: ATG_SREBP_CIS: Attagene CIS-FACTORIAL HepG2 Assay for human Sterol Regulatory Element Binding (SREBP) (AID 2282962). To be noted: HepG2 Attagene cis-factorial SREBP reporter, mRNA; actives raise or lower the signal. The essentials: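 Transfected HepG2 (cis-regulated reporter library, endogenous TFs) → compound 24 h → total RNA → oligo(dT) RT → reporter-specific PCR → FAM primer extension, HpaI cut → CE fluorescence. Fit bidirectional vs DMSO.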

Assay [17] deals with Signal transducer and activator of transcription 3 (Homo sapiens) (UniProt P40763). The experiment in a line: ATG_STAT3_CIS: Attagene CIS-FACTORIAL HepG2 Assay for human Signal Transducer and Activator of Transcription 3 (STAT3) (AID 2282963). As to conditions: HepG2, Attagene cis-factorial STAT3 reporter transcription; actives raise or lower the signal. The gist of the method: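 HepG2 cells transiently transfected with cis-element-driven multiple reporter transcription units; after 24 h chemical exposure, reporter mRNA measured by RT-PCR, 6-FAM primer-extension labelling, HpaI digestion and capillary electrophoresis. Bidirectional fitting versus DMSO baseline.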
Chain of Signal transducer and activator of transcription 3 (Homo sapiens) (P40763 whole entry, looked up): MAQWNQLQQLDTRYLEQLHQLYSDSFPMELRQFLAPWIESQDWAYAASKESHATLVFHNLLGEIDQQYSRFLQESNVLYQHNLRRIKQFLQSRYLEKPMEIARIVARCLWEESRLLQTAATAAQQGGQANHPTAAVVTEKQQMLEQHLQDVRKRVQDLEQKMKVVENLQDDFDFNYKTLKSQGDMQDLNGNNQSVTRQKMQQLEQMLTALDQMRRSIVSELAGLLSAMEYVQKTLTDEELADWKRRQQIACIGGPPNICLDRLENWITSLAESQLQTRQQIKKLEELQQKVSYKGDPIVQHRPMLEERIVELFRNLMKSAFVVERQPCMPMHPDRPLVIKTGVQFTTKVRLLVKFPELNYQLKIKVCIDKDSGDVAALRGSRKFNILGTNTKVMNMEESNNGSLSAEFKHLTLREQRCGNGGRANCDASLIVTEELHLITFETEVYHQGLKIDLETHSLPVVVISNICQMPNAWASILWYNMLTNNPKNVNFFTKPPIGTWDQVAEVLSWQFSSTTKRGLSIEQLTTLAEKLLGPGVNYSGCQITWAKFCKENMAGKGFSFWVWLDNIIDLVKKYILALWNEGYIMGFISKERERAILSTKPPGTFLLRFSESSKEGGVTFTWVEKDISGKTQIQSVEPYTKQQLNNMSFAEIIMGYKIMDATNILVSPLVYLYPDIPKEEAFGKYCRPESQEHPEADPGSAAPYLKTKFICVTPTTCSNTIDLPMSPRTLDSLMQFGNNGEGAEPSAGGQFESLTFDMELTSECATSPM

A short description of assay [18]: ATG_TA_CIS: Attagene CIS-FACTORIAL HepG2 Assay for human TA Basal Promoter (AID 2282964). To be noted: HepG2 Attagene CIS-factorial TA basal promoter reporter; actives raise or lower the signal. The gist of the method:
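Transfected HepG2, 24 h compound exposure; RNA → RT-PCR → FAM primer extension → HpaI cut → CE fluorescence. Gain/loss-of-signal fitted against DMSO negative control. Background-control readout.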

Assay [19] in a line: ATG_TCF_b_cat_CIS: Attagene CIS-FACTORIAL HepG2 Assay for human T-Cell-Factor with beta-catenin (TCF/b-cat) (AID 2282965). As to conditions: HepG2 TCF/beta-catenin cis-reporter transcription, actives raise or lower the signal. The essentials:
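HepG2 cells transiently transfected with multiple cis-promoter-regulated reporter transcription units, so endogenous transcription factor activity is measured. Reporter mRNA read 24 hours after dosing by RT-PCR, fluorescent labelling and capillary electrophoresis; bidirectional fitting against DMSO.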

Assay [20] in a line: ATG_PPRE_CIS: Attagene CIS-FACTORIAL HepG2 Assay for human Peroxisome Proliferator-activated Response Element (PPRE) (AID 2282958). As to conditions: HepG2 PPRE cis-element reporter, Attagene transcription factor profiling; actives raise or lower the signal. The gist of the method: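 After human HepG2 hepatoma cells were transiently transfected with cis-promoter reporter constructs, they were exposed to test chemicals for 24 hours. Reporter RNA was then reverse-transcribed, PCR-amplified, FAM-labeled, HpaI-digested and quantified by capillary electrophoresis.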

Chain of Heat shock factor protein 1 (Homo sapiens) (Q00613 whole entry, looked up, the tested form may be a part): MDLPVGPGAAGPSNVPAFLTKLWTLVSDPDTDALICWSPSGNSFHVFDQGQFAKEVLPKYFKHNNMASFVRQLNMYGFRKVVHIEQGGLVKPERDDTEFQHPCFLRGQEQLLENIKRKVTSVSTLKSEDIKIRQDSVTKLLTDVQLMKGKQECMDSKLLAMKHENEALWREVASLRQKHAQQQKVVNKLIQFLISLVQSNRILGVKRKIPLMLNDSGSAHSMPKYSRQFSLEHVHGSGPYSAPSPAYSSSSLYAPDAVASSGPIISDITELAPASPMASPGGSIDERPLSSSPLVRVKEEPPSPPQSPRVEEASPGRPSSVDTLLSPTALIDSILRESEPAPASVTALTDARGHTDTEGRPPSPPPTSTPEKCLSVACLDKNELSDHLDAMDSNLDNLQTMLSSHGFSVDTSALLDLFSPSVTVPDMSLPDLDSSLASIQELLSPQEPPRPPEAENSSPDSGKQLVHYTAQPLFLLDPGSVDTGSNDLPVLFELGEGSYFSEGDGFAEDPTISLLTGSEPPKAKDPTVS
Chain of Hepatocyte nuclear factor 6 (Homo sapiens) (Q9UBC0 whole entry, looked up, the tested form may be a part): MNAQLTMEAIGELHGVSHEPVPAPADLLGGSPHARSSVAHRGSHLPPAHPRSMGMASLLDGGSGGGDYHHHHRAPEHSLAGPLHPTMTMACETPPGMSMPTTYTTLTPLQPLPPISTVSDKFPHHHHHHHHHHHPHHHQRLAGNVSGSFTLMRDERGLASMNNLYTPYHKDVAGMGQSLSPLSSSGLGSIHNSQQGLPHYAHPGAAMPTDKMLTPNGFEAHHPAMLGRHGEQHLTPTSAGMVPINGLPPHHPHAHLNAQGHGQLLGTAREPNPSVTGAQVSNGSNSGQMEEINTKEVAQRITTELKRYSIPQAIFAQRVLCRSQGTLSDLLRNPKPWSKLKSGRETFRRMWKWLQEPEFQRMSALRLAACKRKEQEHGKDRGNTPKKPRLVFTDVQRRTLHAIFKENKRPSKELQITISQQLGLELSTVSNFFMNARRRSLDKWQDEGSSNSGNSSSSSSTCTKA
Chain of Hypoxia-inducible factor 1-alpha (Homo sapiens) (Q16665 whole entry, looked up): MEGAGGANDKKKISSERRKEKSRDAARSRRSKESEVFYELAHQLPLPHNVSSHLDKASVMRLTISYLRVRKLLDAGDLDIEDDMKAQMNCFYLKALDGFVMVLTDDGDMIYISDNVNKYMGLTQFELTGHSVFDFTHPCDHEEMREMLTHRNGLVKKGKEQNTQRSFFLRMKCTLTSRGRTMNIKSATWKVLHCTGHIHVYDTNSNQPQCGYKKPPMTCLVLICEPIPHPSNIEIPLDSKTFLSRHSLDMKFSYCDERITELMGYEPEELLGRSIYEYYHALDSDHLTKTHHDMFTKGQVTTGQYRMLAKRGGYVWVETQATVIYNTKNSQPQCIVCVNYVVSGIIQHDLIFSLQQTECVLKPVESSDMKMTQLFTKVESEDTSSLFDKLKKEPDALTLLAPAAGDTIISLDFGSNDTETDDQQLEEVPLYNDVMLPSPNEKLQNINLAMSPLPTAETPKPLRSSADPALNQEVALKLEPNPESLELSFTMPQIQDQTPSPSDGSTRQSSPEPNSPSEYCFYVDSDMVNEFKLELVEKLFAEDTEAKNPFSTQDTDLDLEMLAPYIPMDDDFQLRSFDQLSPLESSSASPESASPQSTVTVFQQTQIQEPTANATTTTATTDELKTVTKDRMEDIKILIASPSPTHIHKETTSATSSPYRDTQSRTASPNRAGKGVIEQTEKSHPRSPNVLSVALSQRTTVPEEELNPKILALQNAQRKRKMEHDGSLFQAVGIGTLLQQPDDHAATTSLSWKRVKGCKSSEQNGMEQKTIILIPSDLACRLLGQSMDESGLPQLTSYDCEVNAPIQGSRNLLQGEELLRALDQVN
Chain of Transcription factor Sp1 (Homo sapiens) (P08047 whole entry, looked up): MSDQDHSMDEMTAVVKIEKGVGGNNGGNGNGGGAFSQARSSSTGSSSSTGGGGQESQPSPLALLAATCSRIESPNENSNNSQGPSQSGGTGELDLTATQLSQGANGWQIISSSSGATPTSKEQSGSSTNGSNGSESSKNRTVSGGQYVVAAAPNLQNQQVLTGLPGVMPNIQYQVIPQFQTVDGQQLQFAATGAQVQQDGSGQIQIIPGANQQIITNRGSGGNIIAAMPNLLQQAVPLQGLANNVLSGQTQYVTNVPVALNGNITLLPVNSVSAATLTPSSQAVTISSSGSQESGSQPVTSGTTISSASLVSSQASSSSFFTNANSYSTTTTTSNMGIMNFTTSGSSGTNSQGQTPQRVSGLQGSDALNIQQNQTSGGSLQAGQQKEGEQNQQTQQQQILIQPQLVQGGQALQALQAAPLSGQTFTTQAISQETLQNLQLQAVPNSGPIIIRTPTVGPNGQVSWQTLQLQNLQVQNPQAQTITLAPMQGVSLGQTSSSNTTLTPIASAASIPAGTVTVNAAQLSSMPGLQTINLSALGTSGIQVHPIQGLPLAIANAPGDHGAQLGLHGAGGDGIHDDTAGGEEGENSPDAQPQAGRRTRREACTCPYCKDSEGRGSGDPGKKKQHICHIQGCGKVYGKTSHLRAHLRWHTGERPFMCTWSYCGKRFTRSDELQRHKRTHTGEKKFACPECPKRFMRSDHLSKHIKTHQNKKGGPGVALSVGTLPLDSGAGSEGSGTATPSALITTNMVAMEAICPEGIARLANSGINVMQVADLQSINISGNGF

Consider `O=S1OCC2C(CO1)C1(Cl)C(Cl)=C(Cl)C2(Cl)C1(Cl)Cl` (configuration not stated), for which the molecule was called inactive in [1], in assay [2], in assay [3], in assay [4], in [5] and in assay [6]. Moreover, the molecule was classed as inactive in assay [7], in assay [8], in assay [9], in assay [10], in [11] and in assay [13]. The molecule was classed as inactive in assay [14], in [15], in assay [16], in assay [17], in [18] and in assay [19]. Also, in assay [12], the AC50 (usually the concentration at which the activity in the assay is half-maximal) is 1.47 µM (active).

`O=S(=O)(O)C(F)(F)C(F)(F)C(F)(F)C(F)(F)C(F)(F)C(F)(F)C(F)(F)C(F)(F)F`: the molecule was classed as inactive in [1], in assay [3], in [4], in [5], in assay [6] and in assay [7]. For the same molecule, the molecule was called inactive in assay [8], in assay [9], in [11], in assay [13], in assay [14] and in assay [15]. Besides, the molecule was called inactive in assay [16], in [17], in assay [18] and in assay [19]. In addition, the AC50 in [4] is 53.6 µM (active); in assay [6] it was 84 µM (active); in [7], 24.7 µM (active) and 208 µM (active) and 272 µM (active); in assay [8], 182 µM (active) and 54.8 µM (active); in assay [13], 133 µM (active); in [14] it was 52.8 µM (active). Besides, the AC50 in [15] is 26.5 µM (active) and 53.3 µM (active); in assay [16] it was 68.7 µM (active); in assay [18], 55.9 µM (active).

For the molecule `CC(C)OC(=O)Nc1cccc(Cl)c1`, the molecule was called inactive in assay [1], in assay [3], in assay [4], in assay [5], in assay [6] and in assay [7]. Also, the result in assay [8], in assay [11], in [13], in assay [14], in assay [15] and in assay [16] was inactive. The call in assay [17], in assay [18] and in assay [19] was inactive. Besides, the concentration at half-maximal activity (AC50) in [9] was 50 µM (active); in assay [12], 15.5 µM (active); in assay [20], 47.1 µM (active).

For the origin of these results see PubChem BioAssay (EPA / NIEHS).
